Measured values reported in PubChem BioAssay AID1159580 (chemical genetic matrix, 2015).
Where “and” joins values, the source holds several entries; their conditions need not be identical. Identical values can stand only once. The whole screen tested about 5,500 compounds, of which about 2,000 (36%) were called active. Another 18% or so got no clear call; they are omitted. No stated cut-off is given here; in the data, active means normalized growth mostly below about 0.91 (no sharp cut-off); inconclusive means no clear call, values can overlap the other calls; inactive means mostly above about 0.92. The list shows a part of the results.

Assay: chemical genetic growth profiling, strain panel (AID 1159580);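 further: tested at 20 µM; growth read once vehicle control cultures reached saturation at 30 °C; 1 = growth at the plate median or of vehicle wells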
Conditions: S. cerevisiae deletion strains, growth OD

Measured: normalized growth

CC1(C)O[C@@H]2CC3C4C[C@H](F)C5=CC(=O)C=CC5(C)C4C(O)CC3(C)[C@]2(C(=O)CO)O1 (stereo partly drawn)
inactive: locus YAL013W, strain DEP1, stronger effect = lower value 1.02 | locus YAL021C, strain ccr4, stronger effect = lower value 1 | locus YAL026C, strain drs2, stronger effect = lower value 0.993 | locus YAL030W, strain snc1, stronger effect = lower value 0.992 | locus YBL061C, strain skt5, stronger effect = lower value 0.979 | locus YBR009C, strain hhf1, stronger effect = lower value 1.01 | locus YBR021W, strain FUR4, stronger effect = lower value 1.02 | locus YBR023C, strain chs3, stronger effect = lower value 0.987 | locus YBR171W, strain sec66, stronger effect = lower value 0.985 | locus YBR229C, strain ROT2, stronger effect = lower value 1.02 | locus YBR231C, strain swc5, stronger effect = lower value 1 | locus YBR279W, strain paf1, stronger effect = lower value 0.976 | locus YCL011C, strain gbp2, stronger effect = lower value 0.982 | locus YCL016C, strain dcc1, stronger effect = lower value 0.96 | locus YCL029C, strain bik1, stronger effect = lower value 0.989 | locus YCL069W, strain vba3, stronger effect = lower value 0.995 | locus YCR088W, strain abp1, stronger effect = lower value 0.992 | locus YDL005C, strain med2, stronger effect = lower value 0.973 | locus YDL035C, strain GPR1, stronger effect = lower value 1.02 | locus YDL040C, strain nat1, stronger effect = lower value 0.983 | locus YDL074C, strain BRE1, stronger effect = lower value 1.04 | locus YDL101C, strain DUN1, stronger effect = lower value 1.02 | locus YDL134C, strain PPH21, stronger effect = lower value 1.02 | locus YDL185W, strain tfp1, stronger effect = lower value 0.991 | locus YDL192W, strain arf1, stronger effect = lower value 1.01 | locus YDR001C, strain nth1, stronger effect = lower value 0.983 | locus YDR069C, strain doa4, stronger effect = lower value 1 | locus YDR101C, strain arx1, stronger effect = lower value 1 | locus YDR137W, strain rgp1, stronger effect = lower value 1 | locus YDR159W, strain sac3, stronger effect = lower value 0.982 | locus YDR162C, strain NBP2, stronger effect = lower value 1.01 | locus YDR195W, strain ref2 0.997 | locus YDR297W, strain sur2, stronger effect = lower value 1 | locus YDR318W, strain mcm21, stronger effect = lower value 0.996 | locus YDR334W, strain swr1, stronger effect = lower value 0.985 | locus YDR335W, strain msn5, stronger effect = lower value 0.975 | locus YDR388W, stronger effect = lower value 0.99 | locus YDR392W, strain spt3, stronger effect = lower value 0.917 | locus YDR502C, strain sam2, stronger effect = lower value 0.991 | locus YEL003W, strain gim4, stronger effect = lower value 1.02 | locus YEL037C, strain rad23, stronger effect = lower value 0.979 | locus YEL061C, strain CIN8 (second series), stronger effect = lower value 0.987 | locus YEL061C, strain CIN8, stronger effect = lower value 1.01 | locus YER015W, strain faa2, stronger effect = lower value 0.996 | locus YER016W, strain bim1, stronger effect = lower value 0.971 | locus YER110C, stronger effect = lower value 0.988 | locus YER111C, strain swi4, stronger effect = lower value 0.975 | locus YER155C, strain BEM2 (second series), stronger effect = lower value 1.01 | locus YER155C, strain BEM2, stronger effect = lower value 1.01 | locus YER167W, strain BCK2, stronger effect = lower value 1.01 | locus YFR010W, strain ubp6, stronger effect = lower value 1.01 | locus YGL078C, strain dbp3, stronger effect = lower value 0.979 | locus YGL086W, strain mad1, stronger effect = lower value 1.01 | locus YGL167C, strain pmr1, stronger effect = lower value 0.996 | locus YGL173C, strain kem1, stronger effect = lower value 1 | locus YGL227W, strain vid30, stronger effect = lower value 0.988 | locus YGL240W, strain doc1, stronger effect = lower value 1.02 | locus YGL248W, strain PDE1, stronger effect = lower value 1.03 | locus YGL253W, strain hxk2, stronger effect = lower value 0.959 | locus YGR135W, strain pre9, stronger effect = lower value 0.98 | locus YGR252W, strain gcn5, stronger effect = lower value 0.984 | locus YHR013C, strain ard1, stronger effect = lower value 0.957 | locus YHR027C, strain rpn1, stronger effect = lower value 0.99 | locus YHR030C, strain SLT2, stronger effect = lower value 1.01 and 1.02 | locus YHR079C, strain IRE1 (second series), stronger effect = lower value 0.99 | locus YHR079C, strain IRE1, stronger effect = lower value 1.02 | locus YHR094C, strain hxt1, stronger effect = lower value 0.98 | locus YHR129C, strain ARP1, stronger effect = lower value 1.02 | locus YHR142W, strain chs7, stronger effect = lower value 0.941 | locus YHR200W, strain rpn10, stronger effect = lower value 0.998 | locus YIL066C, strain RNR3, stronger effect = lower value 1.02 | locus YIL073C, strain SPO22, stronger effect = lower value 0.999 | locus YIL125W, strain kgd1, stronger effect = lower value 0.99 | locus YIR030C, strain dcg1, stronger effect = lower value 0.998 | locus YJL092W, strain hpr5, stronger effect = lower value 1 | locus YJL095W, strain BCK1 (second series), stronger effect = lower value 0.978 | locus YJL095W, strain BCK1, stronger effect = lower value 1.04 and 1.03 | locus YJL115W, strain asf1, stronger effect = lower value 0.974 | locus YJL129C, strain trk1, stronger effect = lower value 0.953 | locus YJL134W, strain LCB3, stronger effect = lower value 1.01 | locus YJL154C, strain vps35, stronger effect = lower value 0.976 | locus YJL164C, strain tpk1, stronger effect = lower value 0.972 | locus YJL166W, strain qcr8, stronger effect = lower value 1.02 | locus YJL168C, strain set2, stronger effect = lower value 0.993 | locus YJL187C, strain SWE1 (second series), stronger effect = lower value 1.02 | locus YJR043C, strain POL32, stronger effect = lower value 1.02 | locus YJR066W, strain TOR1, stronger effect = lower value 0.954 | locus YJR075W, strain HOC1, stronger effect = lower value 1.03
